# Data taken from the supplement of paper PMC10338343.
# ± gives the standard deviation. In all, about 6,600 sequences were measured (“pre-steady-state target cleavage rate”: median about 0.07, highest 2% from about 0.72 on). Only a selection was taken, and the highest values are over-represented in it overall.
# Tested on: MIWI (PIWIL1) piRISC loaded with Kctd7 piRNA (30 nt)
# Test: pre-steady-state target cleavage rate (min^-1); MIWI and MILI are mouse PIWI proteins and EfPiwi is from a freshwater sponge; tags in brackets are library labels; higher = faster piRNA-guided slicing of the target
# Conditions: guide: Kctd7 piRNA 5'p-UGUUAAUCUCUCAGAGAAGGUGACAGUGAU; auxiliary factor: 500 nM mouse GTSF1
# Procedure: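 Cleave-'n-Seq: a library of target RNAs (target site embedded in constant flanks, ACAGCATTCCGCGTTAGTGATATCCG... 5' flank; DNA-blocked outside the site) at 0.1 nM was incubated with 1 nM active mouse MILI or MIWI piRISC (synthetic 5'-monophosphorylated piRNA guide) with or without 500 nM mouse GTSF1 at 33 °C for 1 min to 16 h. Uncleaved targets were sequenced and normalised to non-target controls, and the pooled three trials were fitted to a burst-and-steady-state model to give the pre-steady-state cleavage rate (min^-1; k3 is constrained to at most 1e-4). Sequence is the target site only; target names encode pairing extent (gX:gY) and contiguous / 1-mismatch / 2-mismatch / bulge geometry. Fits with R² ≤ 0 are excluded.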
row,Sequence,pre-steady-state target cleavage rate
1,UAGACUCUCACCUUCUCUGAGAGAUUUUGA,0.0479 ± 0.011
2,UACACUGUCACUUUCUCUGAGAGAUUAACA,0.725 ± 0.025
3,UAGUGACUCACCCUCUCUGAGAGAUUAACA,0.415 ± 0.045
4,UUCACUGUCACAUUCUCUGAGAGAUUAACA,0.682 ± 0.031
5,UACACAGUCACCUUCUCUGAGAGAUUAACA,0.589 ± 0.038
6,AUCACUGUCACCUUGACUGAGAGAUUUUGA,0.839 ± 0.22
7,UAGUGACUCUCCUUCUCUGAGAGUUUAACA,0.035 ± 0.007
8,UAGUGUGUCACCUUCUCUGAGACUUUAUGA,0.00826 ± 0.0044
9,UACACUGAGACCUUCUCUGAGAGAUUAUGA,0.0374 ± 0.015
10,UACACUGUCACCUCUCUGAGAGAUUAACA,0.5 ± 0.035
11,UAGAGUGUCACCUUCUCUGAGAGAUAAACA,0.362 ± 0.038
12,AUCACUGCCACCUUCUCUGAGAGAUUAACA,0.773 ± 0.044
13,ACUCACUGUCACCUUCUCUGAGAGAUUAACA,0.781 ± 0.054
14,AUCACUGUCACCUUGUCUGAGAGAUUUACA,0.799 ± 0.14
15,UAGACAGUCACCUUCUCUGAGAGAUUAACA,0.656 ± 0.033
16,UUCUCUGUCACCUUCUCUGAGAGAUUAACA,0.585 ± 0.031
17,UAGUCUGUCACCUUCUGUGAGAGAUAAACA,0.0539 ± 0.0081
18,UUCACUGUCAGGUUCUCUGAGAGAUUAUGA,0.0127 ± 0.003
19,UAGUGAGUCACCUUCACUGAGAGAUUUUGA,0.0525 ± 0.017
20,UUCACUGUCACCUUCUCUGAGAGUUUAUGA,0.71 ± 0.18
21,UAGUGACUCUGCUUCUCUGAGAGAUUAACA,0.00843 ± 0.0019
22,AUCACUGUAACCUUCUCUGAGAGAUUAACA,0.651 ± 0.03
23,UAGUGACAGACCUUCUCUGUGAGUUUAACA,0.0139 ± 0.0037
24,UUCACCGUCACCUUCUCUGAGAGAUUAACA,0.698 ± 0.03
25,UAGUCUGUCACCUUCUCUGAGAGAAAUACA,0.0823 ± 0.015

row,Sequence,pre-steady-state target cleavage rate
1,UAGACUGUCACCUUCUCUCAGAGAUUAACA,0.154 ± 0.016
2,UACACUGUCACCUUGCUCUGAGAGAUUAACA,1.01 ± 0.17
3,AUCACUGUCAUCUUCUCUGAGAGAUUAACA,0.827 ± 0.041
4,UAGUGACACACCUUCUGUGAGAGAUUAUGA,0.015 ± 0.007
5,AUCACUGUCACCUUCUCUGAGAGAGUUAACA,0.651 ± 0.088
6,UAGACUGUCACUUCUCUGAGAGAUUAACA,0.466 ± 0.041
7,UACUGUGUCACCUUCUCUGAGAGAUUAACA,0.63 ± 0.027
8,UAGUCUGUCACCUUGCUCUGAGAGAUUAACA,0.47 ± 0.081
9,UACACUGUCACGUUCUCUGUGAGAUUAACA,0.233 ± 0.014
10,AUCAACUGUCACCUUCUCUGAGAGAUUAACA,0.737 ± 0.049
11,UACACUGUCACCUCUCUCUGAGAGAUUAACA,0.425 ± 0.029
12,UACAGUGUCAGCUUCUCUGAGAGAUUAACA,0.622 ± 0.028
13,UUCACUGUCACCGUUCUCUGAGAGAUUAACA,0.729 ± 0.032
14,UUCACUGUACACCUUCUCUGAGAGAUUAACA,0.655 ± 0.033
15,UUCACUGACACCUUCUCUGAGAGUUUAACA,0.591 ± 0.11
16,UUCACUGUCACCUUCUCUCUCAGAUUAACA,0.00363 ± 0.0035
17,UUCACUGCCACCUUCUCUGAGAGAUUAACA,0.611 ± 0.023
18,UUCACUGAUCACCUUCUCUGAGAGAUUAACA,0.653 ± 0.052
19,UACACUCUCACCUUCUCUGUGAGAUUAACA,0.141 ± 0.014
20,AUCACUGUCAGCUUCUCUGAGAGAUUAACA,0.802 ± 0.044
21,UAGACUGUCAGCUUCUCUGAGAGAUUAACA,0.753 ± 0.05
22,UAGUCUGUCUCCAUCUCUGAGAGAUUAACA,0.509 ± 0.034
23,AUCACUGUCACCUUCUCUGAGAGAUUAAUCA,0.381 ± 0.04
24,AUCACUGUCGACCUUCUCUGAGAGAUUAACA,0.172 ± 0.017
25,UUCACAGUCACCUUCUCUGAGAGAUUAACA,0.656 ± 0.027

row,Sequence,pre-steady-state target cleavage rate
1,UAGACUGUUCACCUUCUCUGAGAGAUUAACA,0.771 ± 0.043
2,UAGUGACUCACGUUCUCUGAGAGAUAAACA,0.119 ± 0.022
3,UUCACUGUCACCUUGUCUGAGAGAUUUACA,0.671 ± 0.12
4,AUCAUCUGUCACCUUCUCUGAGAGAUUAACA,0.74 ± 0.035
5,UAGUGACUCACGUUCUCUGACAGAUUAACA,0.00367 ± 0.0032
6,AUCACUGUUCACCUUCUCUGAGAGAUUAACA,0.79 ± 0.046
7,AUCACUGUCACCUUGUCUGAGAGUUUAACA,0.745 ± 0.15
8,UACGCUGUCACCUUCUCUGAGAGAUUAACA,0.745 ± 0.038
9,AUGCACUGUCACCUUCUCUGAGAGAUUAACA,0.775 ± 0.056
10,UAGACUGUCACUUUCUCUGAGAGAUUAACA,0.8 ± 0.043
11,UUCACUGUCACCUUCUCUGACGAGAUUAACA,0.0334 ± 0.0098
12,UAGACUGUCACCUUCUCUGUGAGAUUUUGA,0.0048 ± 0.0033
13,UAGUGUGUCACGUUCUCUGAGAGAAUAACA,0.19 ± 0.037
14,UAGUCUGUCACCUUCUCUGACAGAUUUACA,0.0113 ± 0.0036
15,UACACACUCACCUUCUCUGAGAGAUUAACA,0.568 ± 0.044
16,UUGACUGUCACCUUCUCUGAGAGAUUAAGA,0.257 ± 0.034
17,CUCACUGUCACCUUCUCUGAGAGAUUAACA,0.714 ± 0.031
18,UAGUGAGUCACCUUAUCUGAGAGAUUAACA,0.363 ± 0.02
19,UAGACUGUCACCUUGCUCUGAGAGAUUAACA,0.358 ± 0.049
20,UAGACUGUCGACCUUCUCUGAGAGAUUAACA,0.121 ± 0.013
21,AACACUGUCACCUUCUCUGAGAGAUUAUGA,0.101 ± 0.021
22,UAGUGAGACACCUACUCUGAGAGAUUAACA,0.399 ± 0.03
23,UAGAGUGUCACCUUCUCUGAGAGAUUAACA,0.72 ± 0.035
24,UUUACUGUCACCUUCUCUGAGAGAUUAACA,0.708 ± 0.026
25,UAGUGACUGACCUUCUCUGAGAGAUUAACA,0.363 ± 0.037
